From the supplement of paper PMC12494721
Where a name gives a salt, the structure may show the parent alone.

Key:
Settings in all cases: incubation time: 27 h, anaerobic, 37 °C;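 for the amine columns active = adjusted P below 0.05 in both replicates with a change the same way and a mean fold change under 0.8 or over 1.25; inactive = the rest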
[1] = test system: Clostridium sporogenes DSM 1664; assay: growth (OD595) fold change vs plate DMSO controls (fold change (ratio)); higher = more growth
How it was run: (§1)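 Growth is calculated as fold change against the median of the DMSO control wells on each plate. Readings at 595 nm from anaerobic mGAM cultures (96-well, 27 h, 37 °C) were blank-subtracted, background-corrected with 20 µM compound solutions in water, and converted to OD by a calibration factor of 5. Fold changes above 1.5 were recorded as NA, and results are means of 2 biological replicates.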

Escherichia coli IAI1 [2] = assay: as above
How it was run: as §1

[3] = test system: Klebsiella aerogenes DSM 30053; assay: as above
How it was run: as §1

[4] = test system: Klebsiella aerogenes DSM 30053; assay: fold change of Histamine concentration vs plate DMSO controls (fold change (ratio)); higher = more amine produced, active = hit call of the paper (significant change in both replicates, either direction)
How it was run: (§2)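 Extracts of whole anaerobic mGAM cultures were analysed for amines by LC–triple-quadrupole MS with dynamic MRM and external calibration curves, with drift corrected within batch. Four gut strains were grown at 37 °C for 27 h in 80 µL wells with compounds at 20 µM final, sweeteners at 50 µM final. Each value expresses fold change over plate DMSO controls. The average of 2 biological replicates is shown.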

[5] = test system: Clostridium sporogenes DSM 1664; assay: fold change of Tryptamine concentration vs plate DMSO controls (fold change (ratio)); higher = more amine produced, active = hit call of the paper (significant change in both replicates, either direction)
How it was run: as §2

[6] = test system: Ruminococcus gnavus DSM 108212; assay: as above
How it was run: as §2

Escherichia coli IAI1 [7] = assay: fold change of Putrescine concentration vs plate DMSO controls (fold change (ratio)); higher = more amine produced, active = hit call of the paper (significant change in both replicates, either direction)
How it was run: as §2

[8] = test system: Klebsiella aerogenes DSM 30053; assay: as above
How it was run: as §2

Escherichia coli IAI1 [9] = assay: fold change of Cadaverine concentration vs plate DMSO controls (fold change (ratio)); higher = more amine produced, active = hit call of the paper (significant change in both replicates, either direction)
How it was run: as §2

[10] = test system: Klebsiella aerogenes DSM 30053; assay: as above
How it was run: as §2

[11] = test system: Ruminococcus gnavus DSM 108212; assay: fold change of 2-Phenylethylamine concentration vs plate DMSO controls (fold change (ratio)); higher = more amine produced, active = hit call of the paper (significant change in both replicates, either direction)
How it was run: as §2

[12] = test system: Ruminococcus gnavus DSM 108212; assay: growth (OD595) fold change vs plate DMSO controls (fold change (ratio)); higher = more growth
How it was run: as §1

SMILES | growth [1] | growth (Escherichia coli IAI1 [2]) | growth [3] | fold change of Histamine concentration [4] | fold change of Tryptamine concentration [5] | fold change of Tryptamine concentration [6] | fold change of Putrescine concentration (Escherichia coli IAI1 [7]) | fold change of Putrescine concentration [8] | fold change of Cadaverine concentration (Escherichia coli IAI1 [9]) | fold change of Cadaverine concentration [10] | fold change of 2-Phenylethylamine concentration [11] | growth [12]
Clc1ccc(Nc2nnc(Cc3ccncc3)c3ccccc23)cc1 [Vatalanib] (20 µM) | 1.06 | 1.19 | 1.08 | 0.91 (inactive) | 1.12 (inactive) | 1.02 (inactive) | 1.17 (inactive) | 0.942 (inactive) | 0.945 (inactive) | 1.02 (inactive) | 1.01 (inactive) | 
CN(C)CCOC(=O)COc1ccc(Cl)cc1 [Meclofenoxate hydrochloride] (20 µM) | 1.13 | 1.02 | 1.01 | 1.11 (inactive) | 0.931 (inactive) | 0.958 (inactive) | 1 (inactive) | 1.01 (inactive) | 1.02 (inactive) | 0.979 (inactive) | 0.895 (inactive) | 0.995
CC(C)(O/N=C(\C(=O)N[C@@H]1C(=O)N2C(C(=O)[O-])=C(C[n+]3ccccc3)CS[C@H]12)c1csc(N)n1)C(=O)O [Ceftazidime pentahydrate] (20 µM) | 0.781 | 0.132 | 0.595 | 1.18 (inactive) | 1.04 (inactive) | 0.877 (inactive) | 2.08 (active) | 0.905 (inactive) | 2.09 (active) | 1.16 (inactive) | 0.865 (inactive) | 
C[C@H]1COc2c(N3CCN(C)CC3)c(F)cc3c(=O)c(C(=O)O)cn1c23 [Levofloxacin] (20 µM) | 0.012 | 0.012 | 0.11 | 0.107 (active) | 0.0435 (active) | 0.755 (active) | 0.521 (active) | 0.657 (active) | 0.226 (active) | 0.953 (inactive) | 0.823 (inactive) | 
CC/C(=C(\c1ccccc1)c1ccc(OCCN(C)C)cc1)c1ccccc1 [Tamoxifen citrate] (20 µM) | 1.11 | 1.06 | 1.02 | 0.918 (inactive) | 0.977 (inactive) | 0.657 (active) | 1.06 (inactive) | 0.989 (inactive) | 1.05 (inactive) | 1 (inactive) | 0.738 (inactive) | 
Nc1ncn(C2OC(CO)C(O)C2O)c(=O)n1 (stereo not drawn) [Azacytidine-5] (20 µM) | 1.02 | 0.811 | 0.974 | 1.03 (inactive) | 0.953 (inactive) | 0.881 (inactive) | 0.794 (inactive) | 1.01 (inactive) | 1.72 (active) | 0.985 (inactive) | 0.935 (inactive) | 
Cc1cc(C(C)(C)CC(C)(C)C)ccc1OCCOCC[N+](C)(C)Cc1ccccc1 [Methyl benzethonium chloride] (20 µM) | 0.896 | 1.13 | 1.04 | 1.11 (inactive) | 0.948 (inactive) | 0.726 (active) | 1.05 (inactive) | 1.01 (inactive) | 1.04 (inactive) | 0.985 (inactive) | 0.803 (inactive) | 
